Source: PubChem BioAssay (NCATS)
Inconclusive results are not listed. The source made the active and inactive calls. Calls follow the shape of the dose curve; as a rule, active = well fitted cell-killing curve with a large enough effect; inconclusive = small, poorly fitted or top-dose-only effect, or effect the other way; inactive = no such curve, though single readings can be large or run the other way.

Test: Quantitative High-Throughput drug screen in 47 multiple myeloma cell lines against the NCATS MIPE library collection: KMS26_JCRB cell viability assay (AID 1918975); also: nearly all actives have a fitted effect of over 45% in size
Conditions: KMS26 myeloma cells viability, CellTiter-Glo ATP, 48 h; series mostly up to 45.8 µM
From the text: PI: Beverly A. Mock Ph.D.
Laboratory of Cancer Biology and Genetics,
Center for Cancer Research, National Cancer Institute,
National Institute of Health, Bethesda, Maryland
Drug resistance and disease progression are common in multiple myeloma (MM) patients, underscoring the need for new therapeutic combinations. […] We hypothesized that effective combinations would reduce MYC expression and enhance p16 activity. […] These preclinical data identify potentially useful drug combinations for evaluation in drug-resistant MM and reveal potential mechanisms of combined drug sensitivity.
Described herein is the primary MIPE qHTS used to cherrypick compounds. Validated compounds were then further tested for potential synergistic activiy.
[1] Peat TJ, Gaikwad SM, Dubois W, Gyabaah-Kessie N, Zhang S, Gorjifard S, Phyo Z, Andres M, Hughitt VK, Simpson RM, Miller MA, Girvin AT, Taylor A, Williams D, D'Antonio N, Zhang Y, Rajagopalan A, Flietner E, Wilson K, Zhang X, Shinn P, Klumpp-Thomas C, McKnight C, Itkin Z, Chen L, Kazandijian D, Zhang J, Michalowski AM, Simmons JK, Keats J, Thomas CJ, Mock BA. Drug combinations identified by high-throughput screening promote cell cycle transition and upregulate Smad pathways in myeloma. Cancer Lett. 2023 Aug 1;568:216284. doi: 10.1016/j.canlet.2023.216284. Epub 2023 Jun 24. PMID: 37356470; PMCID: PMC10408729.
SEQUENCE No. (e.g., 1, 2, 3, etc.); […] (e.g., Cells, Incubation, Reagent, etc.); VALUE and DESCRIPTION.
1; Cells; 5 uL; white, solid bottom 1536-well Greiner assay plate.
2; Compounds; 23 nL; Kalypsis pin tool (Wako USA) equipped with a 1536-well pin head to transfer to the assay plates.
3; Incubation; 48 hours; 37C incubation.
4; Reagent;5uL; CellTiter Glo (Promega).
5; Detector; 425V; Luminescence; Viewlux PerkinElmer.
NOTES (numbers refer to Sequence numbers above)
1. The cell-based screening methods employed in this study were like those previously published. Briefly, the corresponding myeloma cell lines were screened in 1,536-well plates with 500 cells, 5-uL per well for inhibition of cell viability (assessed by measuring ATP levels with CellTiterGlo).
2. NCATS MIPE 4.0 library of approved and investigational drugs were added using the Kalypsis pin tool. Wells treated with DMSO only for 100% viability and media only wells for 0% viability were used as controls.
3. The assay plates were covered and incubated for 48 hours in a 37C, 5% CO2 incubator with controlled humidity.
4. After 48 hours, CellTilter-GloTM luminescent substrate mix (Promega) reagent was added to the assay plate and plates we incubated for 5 min at room temperature.
5. Signal was measured as median relative luminescence units on a ViewLux (PerkinElmer) multiplate reader.
[1] Heske CM, Davis MI, Baumgart JT, Wilson K, Gormally MV, Chen L, Zhang X, Ceribelli M, Duveau DY, Guha R, Ferrer M, Arnaldez FI, Ji J, Tran HL, Zhang Y, Mendoza A, Helman LJ, Thomas CJ. Matrix Screen Identifies Synergistic Combination of PARP Inhibitors and Nicotinamide Phosphoribosyltransferase (NAMPT) Inhibitors in Ewing Sarcoma. Clin Cancer Res. 2017 Dec 1;23(23):7301-7311. doi: 10.1158/1078-0432.CCR-17-1121. Epub 2017 Sep 12. PMID: 28899971; PMCID: PMC6636827.
Potency is read from the fitted curve at half-maximal effect.

Compound	Potency	viability (% of DMSO)
CC(=O)N[C@@H]1[C@H](O[C@@H]2c3ccc(c(Cl)c3)Oc3cc4cc(c3O[C@H]3O[C@H](CO)[C@@H](O)[C@H](O)[C@H]3NC(=O)CCCCCCCC(C)C)Oc3ccc(cc3Cl)C[C@H]3NC(=O)[C@H](N)c5ccc(O)c(c5)Oc5cc(O)cc(c5)[C@H](NC3=O)C(=O)N[C@H]4C(=O)N[C@H]3C(=O)N[C@@H]2C(=O)N[C@@H](C(=O)O)c2cc(O)cc(O[C@H]4O[C@H](CO)[C@@H](O)[C@H](O)[C@H]4O)c2-c2cc3ccc2O)O[C@H](CO)[C@@H](O)[C@@H]1O	inactive	
O=C(O)CCCCC(CCSCc1ccccc1)SCc1ccccc1 (stereo not given)	inactive	
CCN(CC)Cc1ccc2cc(COC(=O)Nc3ccc(C(=O)NO)cc3)ccc2c1	0.743 µM (active)	
COc1ccnc2[nH]cc(C(=O)C(=O)N3CCN(C(=O)c4ccccc4)C[C@@H]3C)c12	inactive	
CC(C)N1[N]C(=C2C=c3cc(O)ccc3=N2)c2c(N)ncnc21	1.18 µM (active)	
COC(=O)[C@H](CCCN=C(N)N)NS(=O)(=O)c1ccc(C)cc1	inactive	
CC(=O)SCC(Cc1ccccc1)C(=O)NCC(=O)OCc1ccccc1 (stereo not given)	18.7 µM (active)	
CC(C)c1cc(C(C)C)c(CC(=O)NS(=O)(=O)Oc2c(C(C)C)cccc2C(C)C)c(C(C)C)c1	26.4 µM (active)	
C[C@H](NCc1ccc2c(c1)nc(NC(=O)c1ccc(-c3cn[nH]c3)s1)n2CCc1ccccc1)C(C)(C)C	1.87 µM (active)	
CC(=O)OCC(=O)[C@@]1(O)CC[C@H]2[C@@H]3CCC4=CC(=O)CC[C@]4(C)[C@@H]3C(=O)C[C@@]21C	inactive	
O=C1c2cccc(O)c2C(=O)c2c(O)cc(CO)cc21	inactive	
C=C(C)[C@@H]1CC[C@]2(C(=O)O)CC[C@]3(C)[C@H](CC[C@@H]4[C@@]5(C)CC[C@H](O)C(C)(C)[C@@H]5CC[C@]43C)[C@@H]12	inactive	
C=CC[C@@H]1C=C(C)C[C@H](C)C[C@H](OC)[C@H]2O[C@@](O)(C(=O)C(=O)N3CCCC[C@H]3C(=O)O[C@H](C(C)=C[C@@H]3CC[C@H](O)[C@H](OC)C3)[C@@H](C)[C@@H](O)CC1=O)[C@@H](C)C[C@@H]2OC	0.935 µM (active)	
CC[C@@]1([C@@H]2O[C@@H]([C@H]3O[C@@](O)(CO)[C@H](C)C[C@H]3C)C[C@H]2C)CC[C@H]([C@]2(C)CC[C@]3(C[C@H](O)[C@@H](C)[C@@H]([C@@H](C)[C@@H](OC)[C@H](C)C(=O)O)O3)O2)O1	0.182 µM (active)	
CCCCCCCCc1ccc(CCC(N)(CO)CO)cc1	16.6 µM (active)	
C[C@@H](Oc1ccc2[nH]nc(C=Cc3cnn(CCO)c3)c2c1)c1c(Cl)cncc1Cl	8.33 µM (active)	
CC(=O)N[C@H]1[C@@H]([C@H](O)[C@H](O)CO)OC(C(=O)O)=C[C@@H]1N=C(N)N	inactive	
O=C(C=Cc1ccc(CN(CCO)CCc2c[nH]c3ccccc23)cc1)NO	0.105 µM (active)	
O=C(O)[C@H](CC(=O)N1C[C@@H]2CCCC[C@H]2C1)Cc1ccccc1	inactive	
CC(C)(C)[C@H](NC(=O)c1ccc(N)c(Cl)c1)C(=O)N1CCC[C@@H]1C(=O)N[C@H](C#N)CC(=O)O		125% [at 3.51 µM] (inactive)

Compound	Potency	viability (% of DMSO)
C[C@H](NC(=O)C(C#N)=Cc1cccc(Br)n1)c1ccccc1	2.35 µM (active)	
CC1=C(C(=O)Nc2cc3cn[nH]c3cc2F)C(c2ccc(Cl)cc2F)N=C(c2ccnc(Cl)c2)N1 (stereo not given)	inactive	
CN[C@H](CC(C)C)C(=O)N[C@H]1C(=O)N[C@@H](CC(N)=O)C(=O)N[C@@H]2C(=O)N[C@H]3C(=O)N[C@H](C(=O)N[C@H](C(=O)O)c4cc(O)cc(O)c4-c4cc3ccc4O)[C@H](O)c3ccc(c(Cl)c3)Oc3cc2cc(c3O[C@@H]2O[C@H](CO)[C@@H](O)[C@H](O)[C@@H]2O[C@H]2C[C@](C)(N)[C@H](O)[C@H](C)O2)Oc2ccc(cc2Cl)[C@H]1O	inactive	
CCCCC(=O)O[C@]1(C(=O)CO)[C@@H](C)C[C@H]2[C@@H]3CCC4=CC(=O)C=C[C@]4(C)[C@@]3(F)[C@@H](O)C[C@@]21C	inactive	
O=C(C=CC#Cc1cccc(NS(=O)(=O)c2ccccc2)c1)NO	3.32 µM (active)	
CC(C)c1cnn2c(NCc3ccccc3)cc(NCCCCCCN)nc12	14.8 µM (active)	
CCCCCCCCCCCCCCCC(=O)OC[C@@H](NC(=O)C(Cl)Cl)[C@H](O)c1ccc([N+](=O)[O-])cc1	inactive	
C=CC(=O)Nc1cc(NC(=O)c2ccc(C)c(NC(=O)c3ccno3)c2)cc(C(F)(F)F)c1	18.7 µM (active)	
COc1ccc(S(=O)(=O)Nc2cc(-c3c(O)ccc4ccccc34)c(O)c3ccccc23)cc1	14.8 µM (active)	
CC(=O)[C@]1(O)Cc2c(O)c3c(c(O)c2[C@@H](O[C@H]2C[C@H](N)[C@@H](O)[C@H](C)O2)C1)C(=O)c1ccccc1C3=O	0.264 µM (active)	
O=C(NC1CC1)c1cccc(-c2ccc3c(NC(=O)C4CC4)n[nH]c3c2)c1	2.64 µM (active)	
CCc1cnn2c(NCc3ccc[n+]([O-])c3)cc(N3CCCC[C@@H]3CCO)nc12	0.0187 µM (active)	
C#CCC(Cc1cnc2nc(N)nc(N)c2n1)c1ccc(C(=O)N[C@@H](CCC(=O)O)C(=O)O)cc1 (stereo not given in full)	0.105 µM (active)	
N#Cc1ccc(COC[C@H]2O[C@@H](n3c(NCc4ccc(Cl)c(Cl)c4)nc4c(N)ncnc43)[C@@H](O)[C@@H]2O)cc1	2.35 µM (active)	
Cn1cc(C[C@@H](N)C(=O)O)c2ccccc21	inactive	
NC(=O)c1ncn([C@@H]2O[C@H](CO)[C@@H](O)[C@@H]2O)c1N	inactive	
CC(C)N(CC[C@H](c1ccccc1)c1cc(CO)ccc1O)C(C)C	inactive	
O=C(O)C[C@H](O)C[C@H](O)C=Cc1c(C2CC2)nc2ccccc2c1-c1ccc(F)cc1	18.7 µM (active)	
Cn1cnc(=N)c2[nH]cnc21	0.132 µM (active)	
O=C(O)CCCCCC(=O)NN=C1CCCC1	inactive	
